Source: PubChem BioAssay
A selection: hits, their analogues and other compounds. The true share with any hit is near 12%.
HP1b chromo inh: HP1-beta chromodomain-methylated histone interaction inhibition. AID 540317. AlphaScreen HP1-beta / biotin-H3K9me3 peptide binding. P83916. Potency, µM (doses to about 114 µM), most hits filed as inhibitors. 0.56% of 390,000 active; also: nearly all actives have a fitted effect of over 70% in size
Target sequence (P83916 whole entry, looked up): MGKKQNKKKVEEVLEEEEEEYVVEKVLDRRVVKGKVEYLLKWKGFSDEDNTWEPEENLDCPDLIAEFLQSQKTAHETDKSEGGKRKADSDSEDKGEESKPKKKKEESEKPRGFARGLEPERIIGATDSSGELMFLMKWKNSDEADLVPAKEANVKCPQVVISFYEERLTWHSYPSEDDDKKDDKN
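Compound inhibition of the preformed complex between 50 nM HP1-beta and 50 nM biotinylated H3K9me3 peptide was read by AlphaScreen. Buffer was PBS pH 7.4 with 0.01% Tween-20. Incubations ran 30 min at room temperature, with 10 ug/mL donor/acceptor beads.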
JMJD2A Tudor: JMJD2A Tudor domain (human) inhibition. AlphaScreen JMJD2A-Tudor / H3K4me3 peptide binding. 4.4% of 390,000 active. O75164. AID 504339. Potency, µM (series often up to 114 µM), actives largely listed as inhibitors; also: nearly all actives have a fitted effect of over 50% in size
BAZ2B inh: inhibitors of human BAZ2B bromodomain | 4.4% of 360,000 active | AlphaScreen BAZ2B-H3K14Ac peptide displacement | Potency, µM (titrated, usually from 114 µM), usual class: inhibitors | Q9UIF8; also: nearly all actives have a fitted effect of over 60% in size
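Complex of BAZ2B and biotin-H3K14Ac (50 nM apiece) forms over 30 min at RT, then faces library compounds up to 110 uM for another 30 min; AlphaScreen beads added, 20 min dark incubation, luminescence read.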
G9a block: G9a (human) methyltransferase inhibition | Q96KQ7 | G9a H3K9 monomethylation, AlphaScreen, 2 h | Potency, µM (highest dose often 102 µM), most hits filed as inhibitors | 8.8% of 350,000 active | AID 504332; also: nearly all actives have a fitted effect of over 75% in size
Target sequence (Q96KQ7 913-1193 limits assumed): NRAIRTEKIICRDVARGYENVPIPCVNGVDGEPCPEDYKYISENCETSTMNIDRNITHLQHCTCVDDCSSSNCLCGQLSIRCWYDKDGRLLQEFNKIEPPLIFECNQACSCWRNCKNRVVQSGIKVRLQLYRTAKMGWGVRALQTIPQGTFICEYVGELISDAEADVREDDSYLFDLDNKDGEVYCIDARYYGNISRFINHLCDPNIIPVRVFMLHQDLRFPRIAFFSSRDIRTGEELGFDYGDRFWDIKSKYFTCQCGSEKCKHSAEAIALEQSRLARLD
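Chemiluminescent proximity detection of H3K9 monomethylation, read after 10 min bead incubation in the dark. Reaction: 20 nM G9a, 500 nM biotin-H3K9 peptide, 20 uM SAM cofactor, 2 h, room temperature, following 15 min enzyme-compound preincubation.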
Sfp inh: Sfp phosphopantetheinyl transferase inhibition | Biochemical Sfp PPTase activity, qHTS | Potency, µM, hits mostly inhibitors | 3.5% of 310,000 active | AID 1490;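 also: the enzyme is Sfp with the accession as filed and its product quenches rhodamine fluorescence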
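Compounds were incubated with enzyme (final 15 nM) for 15 min at room temperature before substrate addition started the reaction. Fluorescence at 525 nm excitation, 598 nm emission was recorded immediately and after 30 minutes.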
Numbers stand for hits; . = inactive; ? = inconclusive; / = not tested or not shown; [ ] = dose if it differs, or a comment. Calls follow the shape of the dose curve; as a rule, active = well fitted curve in the direction sought with a large enough effect; inconclusive = small, poorly fitted or top-dose-only effect, or another doubt; inactive = no such curve, though single readings can be large; an effect the other way counts as inactive or inconclusive.

SMILES	HP1b chromo inh	JMJD2A Tudor	BAZ2B inh	G9a block	Sfp inh
O=C(NNC1=NCCC1)c1cccc(Br)c1	.	.	.	.[2.33 µM]	.
CN(Cc1cccs1)C(=O)CN1CCN(S(=O)(=O)c2ccc3c(c2)OCCCO3)CC1	.	.	.	45µM	/
CCCCc1cc(=O)oc2cc(OCc3nn[nH]n3)ccc12	.	.	.	56µM	.
O=C(N/C(=C\c1ccco1)C(=O)N1CCCCC1)c1ccc([N+](=O)[O-])cc1	.	.	/	/	/
CCn1c(SCC(=O)Nc2ccccc2C(=O)OC)nnc1-c1ccc(N)cc1	.	.	.	44.7µM	.
COc1cc(-c2noc(CCC(=O)Nc3cccnc3)n2)cc(OC)c1OC	.	.	.	35µM	?
CCOc1ccc(N(Cc2ccccc2)C(=O)c2nc(SC)ncc2Cl)cc1	.	.	.	.	/
O=C(Nc1ccc2nc(-c3cccs3)c(-c3cccs3)nc2c1)N1CCCC1	.	.	/	/	/
c1ccc2c(-c3ccc(OCCN4CCCCC4)cc3)c(-c3ccsc3)sc2c1	.	40µM	/	/	/
Cc1cc(C)n(CC(=O)N2CCCC(N3CCN(Cc4ccc5c(c4)OCO5)CC3)C2)n1 (stereo not given)	.	.	.	79µM	.
Cc1cccc(N2CCN(C(=O)CC(NC(=O)c3ccccc3)c3ccccc3)CC2C)c1 (stereo not given)	.	?	?	.	.
CCOc1ccccc1NC(=O)C(NCC1(N2CCCCC2)CCCCC1)c1ccccc1 (stereo not given)	.	79µM	79µM	.	?
CCOC(=O)C(C)Sc1nc2c(c(=O)[nH]c(=O)n2C)n1C/C=C(/C)Cl (stereo not given)	.	?	.	7.1µM	22µM
Cc1ccc(-c2nc(N)s[n+]2-c2ccccc2)cc1	?	28µM	.	5µM	?
O=C(Nc1ccccc1)c1sc2cc(C(F)(F)F)cnc2c1-c1cccs1	.	28µM	.	?	.
CCOc1ccc(CNC(=O)C2CCN(c3nnc(C)c4c(C)n(-c5ccc(C)cc5)nc34)CC2)cc1	.	?	56µM	22µM	?
CCOC(=O)C1CCN(C(=O)CSc2nnc(-c3ccco3)n2-c2ccccc2)CC1	.	.	.	44.7µM	.
Cc1cc(OCCN2CCOCC2)ccc1[N+](=O)[O-]	?	0.71µM	50µM	7.9µM	?
O=[N+]([O-])/C=C1\C=CC=CN1Cc1ccc(Cl)cc1	.	.	.	.[2.33 µM]	.
COc1ccccc1NC(=O)N1CCN(c2ncccn2)CC1	.	.	.	.[12.7 µM]	.
C=C/C(C)=C/CC1C(=C)CCC2C(C)(C(=O)O)CCCC12C (stereo not given)	.	56µM	.	.[12.7 µM]	.
O=C(CSc1nnc(-c2ccncc2)n1-c1ccccc1)Nc1ccc(C(=O)O)cc1	.	.	.	50µM	.
COc1ccc(S(=O)(=O)N2CCOC2CNC(=O)C(=O)NCc2ccccn2)cc1C (stereo not given)	.	.	.	/	.
Cc1ccc(NC(=O)c2ccc3[nH]c(C)cc(=O)c3c2)cc1	.	.	.	.	/
CC(C)C[C@H](NC(=O)c1nc[nH]c1C(=O)N[C@@H](CC(C)C)C(=O)OC(C)(C)C)C(=O)OCc1ccccc1	.	.	.	.	.
SMILES	HP1b chromo inh	JMJD2A Tudor	BAZ2B inh	G9a block	Sfp inh
O=C(CSc1ncccn1)Nc1ccccc1	.	.	.	?	.
CS(=O)(=O)N1CCc2cc(C(=O)Nc3ccc(Cl)c(C(F)(F)F)c3)ccc21	.	.	.	.	/
O=C1N=C(N2CCOCC2)S/C1=C/c1cccs1	.	.	.	.[12.7 µM]	.
O=C(Cn1cc(/C=N/NC(=O)c2ccccc2Br)c2ccccc21)Nc1ccc(F)cc1	.	.	.	.	?
Cc1ccc(C2=NN(C(=O)CCCC(=O)O)C(c3ccco3)C2)cc1 (stereo not given)	.	.	.	.	45µM
CC1CCN(C(=O)C2CCN(c3nnc(-n4cccc4)s3)CC2)CC1	.	.	.	.	.
O=C1c2ccccc2-c2nccnc21	.	.	.	.	.
S=C(NCCc1ccccc1)Nc1c(Cl)cccc1Cl	.	.	.	?	31.6µM
CCC1Oc2ccc(C)cc2N(CC(=O)NCc2cccc(OC)c2)C1=O (stereo not given)	.	.	.	.[0.0925 µM]	.
Cc1cccc(CN2CCN(c3ncccn3)CC2)c1	?	2.8µM	?	/	?
O=C(c1ccc([N+](=O)[O-])cc1)N1CCC(Cc2ccccc2)CC1	.	?	?	.	.
COC(=O)c1ccc(C(=O)OC)c(NC(=O)C2CC2)c1	.	.	.	.	.
Cc1ccc(-c2cnn(-c3cccc([N+](=O)[O-])c3)c2N)cc1	.	.	.	.[0.0925 µM]	.
COC(=O)C[C@H]1c2cc(C(F)(F)F)ccc2S(=O)(=O)N1Cc1ccccc1	.	.	/	/	/
C=CCN1C(=NC(=O)CCCC(=O)O)SC2CS(=O)(=O)CC21 (stereo not given)	.	.	.	.	.
O=[N+]([O-])c1ccc(Cl)c(/C=N/n2c(-c3ccncc3)n[nH]c2=S)c1	.	3.2µM	.	4µM	56µM
COc1ccc(Cl)cc1CNCCSc1nnnn1C	.	.	.	.	/
O=C(NCc1ccc(Cl)cc1)N1CCN(S(=O)(=O)c2ccccc2)CC1	.	.	.	50µM	.
COc1ccccc1Nc1nc(-c2c(C)nc3ncccn23)cs1	?	.	?	?	?
CCCN(Cc1cc2cc(C)ccc2[nH]c1=O)C(=O)c1cccc([N+](=O)[O-])c1	.	.	.	.	.
COc1ccc(-c2csc(Nc3ncccc3C)n2)cc1	.	?	.	18µM	.
Cc1[nH]c2ccccc2c1C(O)CN1CCN(c2cccc(C(F)(F)F)c2)CC1 (stereo not given)	?	56µM	40µM	56µM	.
Cc1ccc(C)c(OCCOCCN2CC(C)OC(C)C2)c1C (stereo not given)	?	1µM	25µM	13µM	?
CC(=O)NC(NC(=S)Nc1ccc(S(N)(=O)=O)cc1)C(Cl)(Cl)Cl (stereo not given)	.	.	.	45µM	.
[O-]/C(=C(\C(=S)Nc1ccc(SC(F)F)cc1)[n+]1ccccc1)c1ccc(Cl)cc1Cl	.	?	?	35µM	.
SMILES	HP1b chromo inh	JMJD2A Tudor	BAZ2B inh	G9a block	Sfp inh
CCOc1ccc(-n2c(Cc3cc(=O)[nH]c(=O)[nH]3)nnc2SCc2cccnc2)cc1	/	/	.	56µM	.
Cc1ccccc1N=C1NC(=O)/C(=C/c2cccn2C)S1	?	40µM	?	45µM	.
CCOC(=O)c1c(NC(=O)CSc2nc(-c3ccccc3)cc(C(F)(F)F)n2)sc(C)c1C	.	.	.	6.31µM	/
Cc1ccc(S(=O)(=O)N2CCCCC2C(=O)Nc2nncs2)cc1 (stereo not given)	.	.	.	40µM	.
O=c1c2cc([N+](=O)[O-])cc([N+](=O)[O-])c2[nH]n1-c1ccccc1	35µM	35µM	40µM	28µM	.
Nc1nccc(-c2nn(-c3ccc(Cl)cc3)ccc2=O)n1	.	.	.	/	.
O=S(=O)(Nc1ccc(O)c2ccccc12)c1ccc(F)cc1	?	50µM	/	/	/
O=[N+]([O-])c1cnn(-c2nc(-c3ccco3)cc(C(F)(F)F)n2)c1	.	.	.	.	.
